# From PubChem BioAssay AID431 (Sanford-Burnham Center for Chemical Genomics, 2006)
# In all, about 63,000 compounds went through this assay and about 1,100 (1.7%) were called active.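 The calls were made as follows: active = compounds whose percent cytotoxicity in the single-dose primary screen, scaled between solvent and toxic-drug controls, exceeds 50; inactive = the rest.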 The list comes from a sample in which actives are over-represented; it also holds similar structures and randomly drawn compounds. Potency and affinity values are given separately.
# Test: viability loss of HPDE-C7K cells – cell-based, fluorescence, HTS, primary screen (AID 431);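 also: 0% = DMSO solvent wells and 100% = doxorubicin-treated wells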
# Conditions: HPDE-C7K KRASV12 cells, Alamar Blue viability, 48 h; at 10 µM; hits give high values
row,Structure (SMILES),cytotoxicity
1,CSc1nc2sc3c(c2c2nnnn12)CCC3,6.6% (inactive)
2,CCn1c(SCC(=O)Nc2ccc3c(c2)c2ccccc2n3CC)nnc1-c1cnccn1,12.2% (inactive)
3,CCCn1c(SCC(=O)c2cc(OC)ccc2OC)nc2c1c(=O)n(C)c(=O)n2C,8.2% (inactive)
4,CC1CCCC(C)N1C(=O)Cn1c(=O)sc2ccccc21 (stereo unspecified),0.8% (inactive)
5,Cc1ccc2c(c1)nnn2C1CCN(CC(=O)Nc2ccc3c(c2)OCCO3)CC1,-7.5% (inactive)
6,Cc1cccc(OCC(=O)OCC(=O)c2c(N)n(C)c(=O)n(C)c2=O)c1,3% (inactive)
7,CCOC(=O)c1[nH]c(C)c(C(=O)Nc2ccc(C)c(F)c2)c1C,0.8% (inactive)
8,CCC(NC(C)C)C(O)c1ccc(O)c(O)c1 (stereo unspecified),2.8% (inactive)
9,CC(C)c1ccc(NC(=O)C(c2ccccc2)N2CCN(C(=O)c3ccco3)CC2)cc1 (stereo unspecified),-11.8% (inactive)
10,Cc1ccc2ncccc2c1NS(=O)(=O)c1ccccc1,-4.5% (inactive)
11,c1coc(-c2nc3ccccc3nc2-c2ccco2)c1,-6.2% (inactive)
12,CC1(C)Cc2c(C#N)c(N3CCOCC3)nc(Cc3ccccc3)c2CO1,40% (inactive)
13,CC1CCCN(C(=O)Cn2nnc(-c3cccnc3)n2)C1 (stereo unspecified),1% (inactive)
14,COc1ccc(Nc2nc(OC)nc(N3CCN(c4ccc(OC)cc4)CC3)n2)cc1,8.4% (inactive)
15,CCOC(=O)CC(=O)Nc1nnc(CC(C)C)s1,-10.3% (inactive)
16,COC(=O)C1=C(C)N(c2cccc(Cl)c2)C(=O)C1,-6.2% (inactive)
17,O=S(=O)(Nc1ccc2c(c1)OCCO2)c1cccc2cccnc12,4.7% (inactive)
18,Cc1c(C(=O)OC2CCC(C)CC2)[nH]c2c1C(=O)CCC2 (stereo unspecified),0.1% (inactive)
19,Cc1ccc(S(=O)(=O)n2nc(OC(=O)c3c(-c4ccccc4Cl)noc3C)cc2N)cc1,73% (active)
20,Cc1cc(NC(=O)c2c(F)c(F)c(F)c(F)c2F)no1,-11.5% (inactive)
21,COC(=O)c1sc(N)c(C(=O)OC)c1COC(=O)c1c(C)noc1C,56.4% (active)

row,Structure (SMILES),cytotoxicity
1,CCOC(=O)CC(=O)CSc1nc(N)c(C#N)c(-c2ccc(Cl)cc2)c1C#N,68.4% (active)
2,O=C(NCc1ccco1)c1cnc2n(c1=O)CCS2,8.6% (inactive)
3,CCOC(=O)c1ccccc1NC(=O)C1COc2ccccc2O1 (stereo unspecified),-10.4% (inactive)
4,O=C(c1ccccc1)c1ccncc1,56.1% (active)
5,COc1ccc(-n2c(N)c(C(=O)NCc3ccco3)c3nc4ccccc4nc32)c(OC)c1,5.2% (inactive)
6,CC(=O)C1=C(C)NC(C)=C(C(C)=O)C1c1ccc(-c2ccccc2Cl)o1,-13% (inactive)
7,Cn1c(-c2ccc3c(c2)OCO3)cnc1NCc1ccccc1,-4.5% (inactive)
8,COc1ccc2nc(NC(=O)C3CCN(S(=O)(=O)c4cnc[nH]4)CC3)sc2c1,14.5% (inactive)
9,CCOC(=O)CC1=C(C(=O)OCC)C(c2ccc(OC)c(OC)c2)C(C#N)=C(N)O1 (stereo unspecified),5.7% (inactive)
10,Cc1ccc(-c2nnn(CC(=O)N(Cc3cccs3)C(C(=O)NC(C)(C)C)c3ccc(C)o3)n2)o1 (stereo unspecified),21.3% (inactive)
11,CN1CCN(C(c2cccnc2)c2ccc3cccnc3c2O)CC1 (stereo unspecified),-15.1% (inactive)
12,CC1CCN(C(=O)CSc2nc(N)cc(N)n2)CC1,-11.1% (inactive)
13,CN(C)S(=O)(=O)c1ccc(C(=O)Nc2ccc(Cl)cc2)cc1,1.5% (inactive)
14,CCCCCc1c(C)nc(NCc2ccccc2)[nH]c1=O,2.9% (inactive)
15,Cc1ccc(CNc2nc3c([nH]2)c(=O)n(C)c(=O)n3C)cc1,-19.3% (inactive)
16,CCn1c(=O)c(C(=O)NCCNCCO)c(O)c2ccccc21,13.9% (inactive)
17,CCOC(=O)CC(=O)CSC1=C(C#N)C(c2ccccc2OC)CC(=O)N1 (stereo unspecified),70.2% (active)
18,O=C1CC(C(F)(F)C(F)(F)C(F)(F)C(F)F)=Nc2ccccc2N1,-3.2% (inactive)
19,CCc1ccc(NC(=O)C2CC=CCC2C(=O)O)cc1 (stereo unspecified),-3.7% (inactive)
20,O=C1CC(c2ccco2)CC(O)=C1C=NCCN1CCNCC1 (stereo unspecified),-12.7% (inactive)
21,Nc1nonc1C(=O)NCCN=Cc1cc(Cc2ccccc2)cc(Br)c1O,82.8% (active)

row,Structure (SMILES),cytotoxicity
1,Fc1cccc(Cl)c1CSc1nnnn1-c1ccc2c(c1)OCO2,51.7% (active)
2,COC(=O)CSc1ncnc2c1sc1nc(-c3ccco3)c3c(c12)CC(C)(C)OC3,15.4% (inactive)
3,Clc1ccc(-c2nc(NCCN3CCOCC3)c3ccccc3n2)cc1,40.9% (inactive)
4,O=C(Nc1ccc(C(F)(F)F)cc1)C1CCCN1S(=O)(=O)c1cccc2cccnc12 (stereo unspecified),16.9% (inactive)
5,CCCSc1nnc(NC(=O)Nc2ccc(F)cc2)s1,75.2% (active)
6,O=C(O)c1ccc2cccc(Cl)c2c1O,24.3% (inactive)
7,O=C(CN1CCN(Cc2ccccc2Cl)C1=O)N1CCCCCC1,-10.9% (inactive)
8,Fc1ccccc1CSc1nnnn1-c1ccc2c(c1)OCO2,2.3% (inactive)
9,CC(C)Cc1nc(N2CCCCC2)c(C#N)c2c1CCC2,16.1% (inactive)
10,COc1ccccc1C1C2CCCCC2(O)CCN1CC(=O)Nc1ccccc1 (stereo unspecified),-7.4% (inactive)
11,CCOc1ccc(-c2nnn(CC(=O)Nc3cc(OC)ccc3OC)n2)cc1OCC,70.6% (active)
12,CNS(=O)(=O)c1ccc(Oc2ccc(S(=O)(=O)NC)cc2)cc1,9.9% (inactive)
13,CCN(CC)S(=O)(=O)c1ccc(NC(=O)Cn2cnc3ccccc3c2=O)cc1,-6.7% (inactive)
14,CN(C)CCC(=O)c1ccc(Cl)cc1,13.3% (inactive)
15,N#CCCN1CCN(S(=O)(=O)c2ccc(S(=O)(=O)N3CCCCCC3)cc2)CC1,0.7% (inactive)
16,CC(=O)C1=C(C)NC(SCC(=O)c2ccc(Cl)c(Cl)c2)=C(C#N)C1c1ccco1 (stereo unspecified),77.4% (active)
17,O=C(Nc1sccc1C(=O)N1CCOCC1)c1cccnc1,10.9% (inactive)
18,COc1ccc(NS(=O)(=O)c2ccc(O)c(C(=O)OCC(=O)N3CC(C)OC(C)C3)c2)cc1 (stereo unspecified),11.2% (inactive)
19,Cc1cc(C)nc(Nc2n[nH]c(COc3ccc(Cl)cc3)n2)n1,1.1% (inactive)
